# Experimental data published in the supplement of paper PMC8728848.
# About 410 targets per protein were measured; listed, in parts, are those with the strongest signals and a random draw of the rest.
# B1: Cohesin-marm-DC-ASGPR (protein)
# chain: LDITSHHHHHHDDLDAVRIKVDTVNAKPGDTVRIPVRFSGIPSKGIANCDFVYSYDPNVLEIIEIEPGDIIVDPNPDKSFDTAVYPDRKIIVFLFAEDSGTGAYAITKDGVFATIVAKVKEGAPNGLSVIKFVEVGGFANNDLVEQKTQFFDGGVNVGDTTEPATPTTPVTTPTTTDDLDAASSKFQRDLVTLRTDFSNFTSNTLAEIQALTSQGSSLQETIASLKAEVEGHKQELQAGASELQEHNKQKAHLGRCPHTCVCPSSFVCVPVHSEILLRVQQLVQDLNKLSCQVAILKNNATTERTCCPINWVEHQGSCYWFSRSGKTWPEAERYCQLENTHLVVINSREEQNFVQAHLGSAYTWMGLSDPEGVWKWVDGTDYSSGFQNWKPGQPDDWQGHGLGGGEDCAHFHPDGRWNDDVCQRSYHWVCEAGLTQASQDSHAS
# Key:
# Experiment in all cases: glycan array binding signal (z-score within array); higher = stronger binding
# Details in all cases: glycan notation: IUPAC condensed, linker removed
# [1] = molecular target: GlcNAc(a1-4)Gal(b1-3)GlcNAc
# How it was run: (§1)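 The Consortium for Functional Glycomics database supplied 3228 glycan arrays, of which those lacking an available protein sequence were dropped. The binding signal, a within-array Z-score, was averaged across arrays of the same protein sequence and across linkers. Negative scores can be read as non-binding.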
# [2] = molecular target: GlcNAc(b1-2)[GlcNAc(b1-4)]Man(a1-3)[GlcNAc(b1-4)][GlcNAc(b1-2)Man(a1-6)]Man(b1-4)GlcNAc(b1-4)GlcNAc
# How it was run: as §1
# [3] = molecular target: GlcNAc(b1-2)[GlcNAc(b1-4)]Man(a1-3)[GlcNAc(b1-4)][GlcNAc(b1-2)[GlcNAc(b1-6)]Man(a1-6)]Man(b1-4)GlcNAc(b1-4)[Fuc(a1-6)]GlcNAc
# How it was run: as §1
# [4] = molecular target: GlcNAc(b1-2)[GlcNAc(b1-6)]Man(a1-6)[GlcNAc(b1-2)Man(a1-3)]Man(b1-4)GlcNAc(b1-4)[Fuc(a1-6)]GlcNAc
# How it was run: as §1
# [5] = molecular target: GlcNAc(b1-2)[GlcNAc(b1-6)]Man(a1-6)[GlcNAc(b1-4)][GlcNAc(b1-2)Man(a1-3)]Man(b1-4)GlcNAc(b1-4)GlcNAc
# How it was run: as §1
# [6] = molecular target: GlcNAc(b1-3)Gal
# How it was run: as §1
# [7] = molecular target: GlcNAc(b1-3)GalNAc
# How it was run: as §1
# [8] = molecular target: GlcNAc(b1-3)[GlcNAc(b1-6)]Gal(b1-4)GlcNAc
# How it was run: as §1
# [9] = molecular target: GlcNAc(b1-3)[GlcNAc(b1-6)]GalNAc
# How it was run: as §1
# [10] = molecular target: GlcNAc(b1-6)GalNAc
# How it was run: as §1
# [11] = molecular target: Man(a1-2)Man(a1-6)[Man(a1-3)]Man(a1-6)[Man(a1-2)Man(a1-2)Man(a1-3)]Man(b1-4)GlcNAc(b1-4)GlcNAc
# How it was run: as §1
# [12] = molecular target: Man(a1-3)[Man(a1-6)]Man(b1-4)GlcNAc(b1-4)[Fuc(a1-6)]GlcNAc
# How it was run: as §1
# [13] = molecular target: Neu5Ac(a2-3)Gal(b1-3)GalNAc6S
# How it was run: as §1
# [14] = molecular target: Neu5Ac(a2-3)Gal(b1-3)GlcNAc(b1-4)Gal(b1-4)Glc
# How it was run: as §1
# [15] = molecular target: Neu5Ac(a2-3)Gal(b1-3)GlcNAc6S
# How it was run: as §1
# [16] = molecular target: Neu5Ac(a2-3)Gal(b1-3)[GlcNAc(b1-6)]GalNAc
# How it was run: as §1
# [17] = molecular target: Neu5Ac(a2-3)Gal(b1-4)GlcNAc(b1-3)Gal(b1-4)GlcNAc(b1-3)Gal(b1-4)GlcNAc
# How it was run: as §1
# [18] = molecular target: Neu5Ac(a2-3)Gal(b1-4)GlcNAc(b1-3)Gal(b1-4)GlcNAc(b1-6)[Gal(b1-3)]GalNAc
# How it was run: as §1
# [19] = molecular target: Neu5Ac(a2-3)Gal(b1-4)GlcNAc(b1-3)[Neu5Ac(a2-3)Gal(b1-4)GlcNAc(b1-6)]GalNAc
# How it was run: as §1
# [20] = molecular target: Neu5Ac(a2-3)Gal(b1-4)GlcNAc(b1-6)GalNAc
# How it was run: as §1
# [21] = molecular target: Neu5Ac(a2-3)Gal(b1-4)[Fuc(a1-3)]GlcNAc(b1-3)Gal(b1-4)GlcNAc
# How it was run: as §1
# [22] = molecular target: Neu5Ac(a2-3)GalNAc
# How it was run: as §1
# [23] = molecular target: Neu5Ac(a2-6)Gal(b1-4)GlcNAc(b1-2)Man(a1-3)[GlcNAc(b1-4)][Neu5Ac(a2-6)Gal(b1-4)GlcNAc(b1-2)Man(a1-6)]Man(b1-4)GlcNAc(b1-4)GlcNAc
# How it was run: as §1
# [24] = molecular target: Neu5Ac(a2-6)Gal(b1-4)GlcNAc(b1-2)Man(a1-3)[Neu5Ac(a2-6)Gal(b1-4)GlcNAc(b1-2)Man(a1-6)]Man(b1-4)GlcNAc(b1-4)GlcNAc
# How it was run: as §1
# [25] = molecular target: Neu5Ac(a2-6)Gal(b1-4)GlcNAc(b1-2)Man(a1-6)[Man(a1-3)]Man(b1-4)GlcNAc(b1-4)GlcNAc
# How it was run: as §1
# [26] = molecular target: Neu5Ac(a2-6)Gal(b1-4)GlcNAc(b1-3)Gal(b1-4)GlcNAc(b1-6)[Gal(b1-3)]GalNAc
# How it was run: as §1
# [27] = molecular target: Neu5Ac(a2-6)GlcNAc(b1-4)GlcNAc(b1-4)GlcNAc
# How it was run: as §1
# [28] = molecular target: Neu5Ac(a2-8)Neu5Ac(a2-3)Gal(b1-3)GalNAc(b1-4)[Neu5Ac(a2-8)Neu5Ac(a2-3)]Gal(b1-4)Glc
# How it was run: as §1
# [29] = molecular target: Neu5Ac(a2-8)Neu5Ac(a2-3)[GalNAc(b1-4)]Gal(b1-4)Glc
# How it was run: as §1
# [30] = molecular target: Neu5Ac(a2-8)Neu5Ac(a2-8)Neu5Ac(a2-3)[Gal(b1-3)GalNAc(b1-4)]Gal(b1-4)Glc
# How it was run: as §1
binder,measurement,setting,value
B1,glycan array binding signal (z-score),[1],-0.3
same,glycan array binding signal (z-score),[2],-0.278
same,glycan array binding signal (z-score),[3],-0.313
same,glycan array binding signal (z-score),[4],-0.298
same,glycan array binding signal (z-score),[5],-0.311
same,glycan array binding signal (z-score),[6],-0.306
same,glycan array binding signal (z-score),[7],-0.287
same,glycan array binding signal (z-score),[8],-0.313
same,glycan array binding signal (z-score),[9],-0.291
same,glycan array binding signal (z-score),[10],4.74
same,glycan array binding signal (z-score),[11],-0.287
same,glycan array binding signal (z-score),[12],-0.31
same,glycan array binding signal (z-score),[13],-0.245
same,glycan array binding signal (z-score),[14],-0.303
same,glycan array binding signal (z-score),[15],-0.277
same,glycan array binding signal (z-score),[16],-0.303
same,glycan array binding signal (z-score),[17],-0.288
same,glycan array binding signal (z-score),[18],-0.307
same,glycan array binding signal (z-score),[19],-0.311
same,glycan array binding signal (z-score),[20],4.81
same,glycan array binding signal (z-score),[21],-0.244
same,glycan array binding signal (z-score),[22],-0.309
same,glycan array binding signal (z-score),[23],-0.308
same,glycan array binding signal (z-score),[24],-0.126
same,glycan array binding signal (z-score),[25],-0.314
same,glycan array binding signal (z-score),[26],-0.308
same,glycan array binding signal (z-score),[27],-0.312
same,glycan array binding signal (z-score),[28],-0.296
same,glycan array binding signal (z-score),[29],3.43
same,glycan array binding signal (z-score),[30],-0.305
